Sampled rows, rich in hits. Any-hit rate of the full collection: about 6.9%.
L3MBTL1 inh = blocks human L3MBTL1. Potency, µM (series often up to 57.1 µM), for the others: at the top dose activity, negative = inhibition, usual class: inhibitors. 0.66% of 230,000 active. Q9Y468. AlphaScreen L3MBTL1–H3K9me1 peptide binding; also: potency is read from the fitted curve at half-maximal effect; % is scaled to controls: 0 for no effect and ±100 for the full control effect; nearly all actives have a fitted effect of over 60% in size
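Read-out is AlphaScreen signal from streptavidin donor and nickel chelate acceptor beads (10 ug/mL final each) bridging L3MBTL1 (50 nM) and biotinylated K9-monomethylated H3(1-15) peptide (75 nM), after 30 min compound exposure at room temperature.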
VDR inhibitor = blocks the human vitamin D receptor | P11473 | VDR-SRC2-3 peptide fluorescence polarization, 2 h | Potency, µM, for the others: max response, negative = inhibition, usual class: inhibitors | 0.93% of 400,000 active; also: potency is read from the fitted curve at half-maximal effect; % is scaled to controls: 0 for no effect and ±100 for the full control effect
Target sequence (P11473 whole entry, looked up): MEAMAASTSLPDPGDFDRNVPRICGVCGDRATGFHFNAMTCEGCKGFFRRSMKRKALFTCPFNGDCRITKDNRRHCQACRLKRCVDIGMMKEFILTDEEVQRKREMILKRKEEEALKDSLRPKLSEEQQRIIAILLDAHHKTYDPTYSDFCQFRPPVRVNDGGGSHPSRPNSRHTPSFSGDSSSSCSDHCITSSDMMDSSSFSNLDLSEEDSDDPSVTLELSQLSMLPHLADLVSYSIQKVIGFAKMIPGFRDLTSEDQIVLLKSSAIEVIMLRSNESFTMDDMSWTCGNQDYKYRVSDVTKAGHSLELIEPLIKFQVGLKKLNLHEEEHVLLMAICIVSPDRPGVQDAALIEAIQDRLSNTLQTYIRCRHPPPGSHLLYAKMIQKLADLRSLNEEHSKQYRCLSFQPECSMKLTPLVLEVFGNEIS
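Fluorescence polarization assay measuring small-molecule disruption of VDR binding to the coregulator peptide SRC2-3. Compounds were pin-transferred (23 nl) into the reagent mix and incubated 2 h at room temperature before reading.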
PLK1 PBD inh = PLK1 (human) polo-box domain binding inhibition; Plk1 PBD binding of FITC phosphopeptide, fluorescence polarization; Potency, µM, without a hit: max response, negative = inhibition, actives largely listed as inhibitors; AID 720504; P53350; 2.8% of 360,000 active; also: potency is read from the fitted curve at half-maximal effect; series mostly up to about 57 µM; % is scaled to controls: 0 for no effect and ±100 for the full control effect; nearly all actives have a fitted effect of over 65% in size
BAZ2B inh = inhibitors of human BAZ2B bromodomain; Potency, µM (titrated, usually from 114 µM), without a hit: at the highest dose activity change, negative = inhibition, hits mostly inhibitors; AID 504333; AlphaScreen BAZ2B-H3K14Ac peptide displacement; 4.4% of 360,000 active; also: potency is read from the fitted curve at half-maximal effect; % is scaled to controls: 0 for no effect and ±100 for the full control effect; nearly all actives have a fitted effect of over 60% in size
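AlphaScreen displacement of biotin-H3(5-23)K14Ac peptide (50 nM final) from BAZ2B (50 nM final) in PBS pH 7.4, 0.01% Tween-20; complex preformed 30 min RT, then compounds (top 110 uM) 30 min RT, beads 20 min dark.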
HP1b binding inh = inhibitors of HP1-beta chromodomain binding to methylated histone tails; P83916; AlphaScreen HP1-beta / biotin-H3K9me3 peptide binding; Potency, µM (series often up to 114 µM), for the others: at the top dose activity change, negative = inhibition, most hits filed as inhibitors; 0.56% of 390,000 active; also: potency is read from the fitted curve at half-maximal effect; nearly all actives have a fitted effect of over 70% in size
Target sequence (P83916 whole entry, looked up): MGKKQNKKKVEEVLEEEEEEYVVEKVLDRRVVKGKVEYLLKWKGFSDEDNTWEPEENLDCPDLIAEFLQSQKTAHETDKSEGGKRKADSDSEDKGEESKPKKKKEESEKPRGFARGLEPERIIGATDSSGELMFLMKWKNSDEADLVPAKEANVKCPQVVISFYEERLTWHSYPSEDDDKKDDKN
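AlphaScreen: HP1-beta (50 nM) preformed 30 min with biotin-H3(1-18)K9me3 peptide (50 nM) in PBS pH 7.4, 0.01% Tween-20. Compound added for 30 min at RT, then streptavidin donor/nickel chelate acceptor beads (10 ug/mL) for 30 min.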
JMJD2A Tudor inh = inhibitors of human JMJD2A Tudor domain; AlphaScreen JMJD2A-Tudor / H3K4me3 peptide binding; 4.4% of 390,000 active; AID 504339; Potency, µM (doses to about 114 µM), inactives show at the highest dose activity change, negative = inhibition, actives largely listed as inhibitors; also: potency is read from the fitted curve at half-maximal effect; % is scaled to controls: 0 for no effect and ±100 for the full control effect; nearly all actives have a fitted effect of over 50% in size
USP1-UAF1 confirm = validation of human USP1/UAF1 inhibitors; shares compounds with VDR inhibitor; Ub-Rhodamine cleavage, fluorescence kinetic read; Potency, µM (top dose mostly 114 µM), for the others: top-dose activity change, negative = inhibition, actives largely listed as inhibitors; 50% of 50 active
VDR inh confirm = inhibits human vitamin D receptor, primary hit validation; shares compounds with VDR inhibitor; VDR-coactivator inhibition assay, qHTS confirmation; Potency, µM, usual class: inhibitors; 89% of 840 active; also: potency is read from the fitted curve at half-maximal effect
VDR FP fluor = confirmation of human VDR-coactivator binding inhibitors, fluorescein label | shares compounds with VDR inhibitor | VDR-coactivator binding, fluorescein fluorescence polarization | Potency, µM (doses to about 57.1 µM), inactives show at the top dose activity change, negative = inhibition, actives largely listed as inhibitors | 48% of 840 active | AID 602200; also: potency is read from the fitted curve at half-maximal effect
VDR bla = confirmation of human vitamin D receptor inhibitors in reporter cells; shares compounds with VDR inhibitor; VDR beta-lactamase reporter cells, FRET ratio; cells co-treated with VDR agonist LG190178; Potency, µM (doses to about 46.1 µM), for inactives: at the top dose activity change, negative = inhibition, hits mostly inhibitors; 23% of 840 active; AID 602202; also: potency is read from the fitted curve at half-maximal effect; % is scaled to controls: 0 for no effect and ±100 for the full control effect
VDR viability = counter-screen for vitamin D receptor inhibitors: cytotoxicity. shares compounds with VDR inhibitor. cytotoxicity counter-screen, cell viability, qHTS. Potency, µM (titrated, usually from 48.3 µM), for the others: at the top dose activity change, negative = cytotoxicity, usual class: cytotoxic. 18% of 840 active. AID 602204;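 also: potency is read from the fitted curve at half-maximal effect; plate controls were DMSO for no effect and high-concentration cycloheximide for full effect; nearly all actives have a fitted effect of over 75% in size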
* = called active by the depositor; ? = inconclusive; · = no result shown; ! = a repeat was not active; [ ] = remark or other dose. Calls follow the shape of the dose curve; as a rule, active = well fitted curve in the direction sought with a large enough effect; inconclusive = small, poorly fitted or top-dose-only effect, or another doubt; inactive = no such curve, though single readings can be large; an effect the other way counts as inactive or inconclusive.

SMILES | L3MBTL1 inh | VDR inhibitor | PLK1 PBD inh | BAZ2B inh | HP1b binding inh | JMJD2A Tudor inh | VDR inh confirm | VDR FP fluor | VDR bla | VDR viability | others
Cn1c(=O)n(C)c2cc(S(=O)(=O)NCc3ccccc3)ccc21 | 0.5% | -21.7% | -9.2% | -28.8% | 4.7% | -22.1% | · | · | · | ·
CC(C)CC(=O)/C(=C\c1ccc(Cl)cc1Cl)n1cncn1 | -12.7% | 3.98µM* | ? | -4.2% | 35.0% | -17.9% | 3.77* | ? | 16.4µM* | 14.6µM*
COC(=O)c1c(C)sc(-c2c(-c3ccc(OC)c(F)c3)[nH]c3c2c(=O)n(C)c(=O)n3C)c1O | · | 4.7% | · | -18.8% | 27.6% | -0.3% | · | · | · | ·
CN1/C(=C\C(=O)COC(=O)c2ccccc2O)C(C)(C)c2ccccc21 | 7.8% | 3.5% | -1.4% | -0.2% | 77.5% | -1.4% | · | · | · | ·
C=C1C(=O)[C@]23C[C@H]1CC[C@H]2[C@]1(C)[C@@H](O)CC[C@@](C)(C(=O)O)[C@H]1C[C@@H]3O | · | · | -22.4% | · | · | · | · | · | · | ·
Cc1ccc(S(=O)(=O)N[C@@H](Cc2ccccc2)C(=O)CCl)cc1 | 2.3% | 5.62µM* | ? | 8.3% | 9.5% | -35.2% | 9.47* | 7.08µM* | 18.4µM* | ? | USP1-UAF1 confirm=46.9µM*
O=C(O)CSc1cc(NS(=O)(=O)c2ccc(Br)cc2)c2ccccc2c1O | · | 15.8µM* | 4.74µM* | 35.5µM* | 14.1µM* | 20µM* | 4.23* | 17.8µM* | -27.7% | ?
O=C(Nc1ccc(F)cc1)c1nc(S(=O)(=O)Cc2ccccc2)ncc1Cl | · | ? | 16.8µM* | -35.5% | 22.4% | -34.7% | 3.55* | 2.82µM* | 3.26µM* | 18.9µM*
CCCOc1ccc(S(=O)(=O)Nc2ccccn2)c2ccccc12 | -5.0% | -6.7% | -11.4% | 0.3% | 23.3% | 0.0% | · | · | · | ·
CN(C)S(=O)(=O)c1cccc(C(=O)Nc2ccccc2C(=O)NC2CC2)c1 | -6.7% | ? | -4.5% | · | 29.6% | -12.5% | · | · | · | ·
COc1ccccc1NS(=O)(=O)c1ccc(NC(C)=O)cc1 | -26.4%[11.4 µM] | -9.3% | -4.2% | 8.0% | 34.1% | -7.1% | · | · | · | ·
Cc1nnc(NC(=O)c2nc(S(=O)(=O)Cc3ccccc3)ncc2Cl)s1 | · | ? | -22.2% | 50.1µM*! | 29.4%[57 µM] | 31.6µM* | 15.8* | 12.6µM* | 2.31µM* | 4.23µM*
CCCC(=O)NC1CC(=O)N(c2ccc3c(c2)OCCO3)C1 (stereo not drawn) | · | 10.7% | · | -0.3% | 33.4% | -6.8% | · | · | · | ·
O=[N+]([O-])c1ccc(Nc2ccccc2)nc1 | 14.1% | 4.2% | 1.4% | 9.2% | 31.9% | 0.4% | · | · | · | ·
CCOC(=O)CSC1=NC(=O)/C(=C\c2ccc(OC(C)=O)cc2)S1 | 2.7% | 20µM* | 2.12µM* | -33.9% | 8.6% | -24.4% | 13.4* | ? | ? | ?
CCOc1ccc(S(=O)(=O)Nc2nc3ccccc3nc2Nc2ccc(OC)cc2)cc1 | · | -11.6% | · | -21.0% | 18.3% | -24.6% | · | · | · | ·
COc1ccc(OC)c2c1C(=O)C(Cl)=C(Cl)C2=O | 0.0% | 22.4µM* | 2.12µM* | 44.7µM* | 2.24µM* | 0.891µM* | 8.44* | ? | 1.64µM* | 5.17µM*

Screens (PubChem BioAssay)
